Compound activity (PubChem)
CtBP-E1A inh – CtBP/E1A binding inhibition; AlphaScreen GST-E1A/His-CtBP binding, 1536-well; active compounds read low; activity change, % (test concentration not listed); 0.49% of 340,000 active; AID 651724; in the data active = activity change below about -65%; inconclusive = mostly about -30% to -63%; note: % is set by controls: 0 for no effect and ±100 for the full control effect
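Protein mix (5X: 125 nM each GST-E1A, His-CtBP) was incubated with pinned compound 2 h at 37 deg C in dark, in 50 mM Tris pH 8.0 buffer with 300 mM NaCl. Glutathione donor and nickel acceptor beads followed; AlphaScreen signal read after 1 h.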
BAZ2B block – BAZ2B (human) inhibition | AlphaScreen BAZ2B-H3K14Ac peptide displacement | 4.4% of 360,000 active | Potency, µM (series often up to 114 µM), without a hit: at the top dose activity change, negative = inhibition, most hits filed as inhibitors; note: potency is the fitted concentration of half-maximal effect; % is set by controls: 0 for no effect and ±100 for the full control effect; nearly all actives have a fitted effect of over 60% in size
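AlphaScreen luminescence quantifies BAZ2B engagement of H3K14Ac peptide; the protein and biotinylated peptide are both at 50 nM final, buffer PBS pH 7.4 with 0.01% Tween-20, all steps at room temperature.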
HP1b chromo inh – inhibitors of HP1-beta chromodomain binding to methylated histone tails. P83916. AlphaScreen HP1-beta / biotin-H3K9me3 peptide binding. Potency, µM (series often up to 114 µM), for inactives: at the highest dose activity change, negative = inhibition, hits mostly inhibitors. 0.56% of 390,000 active. AID 540317; note: potency is the fitted concentration of half-maximal effect; nearly all actives have a fitted effect of over 70% in size
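AlphaScreen: HP1-beta (50 nM) preformed 30 min with biotin-H3(1-18)K9me3 peptide (50 nM) in PBS pH 7.4, 0.01% Tween-20. Compound added for 30 min at RT, then streptavidin donor/nickel chelate acceptor beads (10 ug/mL) for 30 min.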
JMJD2A Tudor – inhibitors of human JMJD2A Tudor domain; O75164; AlphaScreen JMJD2A-Tudor / H3K4me3 peptide binding; 4.4% of 390,000 active; Potency, µM (highest dose often 114 µM), for the others: top-dose activity change, negative = inhibition, usual class: inhibitors; AID 504339; note: potency is the fitted concentration of half-maximal effect; % is set by controls: 0 for no effect and ±100 for the full control effect; nearly all actives have a fitted effect of over 50% in size
Six1-Eya2 blk – blocks human Six1 binding to Eya2; Q15475+O00167; AlphaScreen GST-Six1/His-Eya2 binding, biochemical; active compounds read low; activity change, % (concentration not given with the values); 0.56% of 360,000 active; AID 651725; in the data active = activity change below about -65%; inconclusive = mostly about -30% to -63%; note: % is set by controls: 0 for no effect and ±100 for the full control effect
Target sequence (O00167 whole entry, looked up): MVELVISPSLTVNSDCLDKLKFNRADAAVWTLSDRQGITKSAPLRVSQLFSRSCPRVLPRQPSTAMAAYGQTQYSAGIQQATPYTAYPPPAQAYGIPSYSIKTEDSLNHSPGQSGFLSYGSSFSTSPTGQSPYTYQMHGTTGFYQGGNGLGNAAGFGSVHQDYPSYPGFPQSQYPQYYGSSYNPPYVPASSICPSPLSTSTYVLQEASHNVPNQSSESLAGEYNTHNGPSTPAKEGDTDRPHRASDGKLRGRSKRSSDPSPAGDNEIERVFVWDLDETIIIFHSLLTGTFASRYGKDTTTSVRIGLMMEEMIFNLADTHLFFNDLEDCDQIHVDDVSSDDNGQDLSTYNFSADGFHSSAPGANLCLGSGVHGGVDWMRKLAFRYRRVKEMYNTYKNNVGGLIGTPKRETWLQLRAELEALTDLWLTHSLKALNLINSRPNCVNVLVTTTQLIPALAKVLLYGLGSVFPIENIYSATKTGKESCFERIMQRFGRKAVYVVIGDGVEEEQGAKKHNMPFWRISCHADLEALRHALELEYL
Target sequence (Q15475 whole entry, looked up): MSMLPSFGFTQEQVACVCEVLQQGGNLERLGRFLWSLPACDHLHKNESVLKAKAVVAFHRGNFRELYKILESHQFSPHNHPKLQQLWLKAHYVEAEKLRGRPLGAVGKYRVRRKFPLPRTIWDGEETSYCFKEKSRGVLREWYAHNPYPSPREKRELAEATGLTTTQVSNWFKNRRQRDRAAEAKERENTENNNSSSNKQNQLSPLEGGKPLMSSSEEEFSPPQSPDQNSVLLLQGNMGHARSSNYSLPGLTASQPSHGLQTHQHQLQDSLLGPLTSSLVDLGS
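Six1/Eya2 binding was read as AlphaScreen signal after compounds were pinned into GST-Six1 plus His-tagged Eya2 (5X stock 250/500 nM) in pH 8.0 Tris/NaCl/TCEP buffer, beads added, then incubated 1 h, 37 C, dark.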
G9a inh – G9a (human) methyltransferase inhibition; Q96KQ7; G9a H3K9 monomethylation, AlphaScreen, 2 h; Potency, µM (highest dose often 102 µM), for the others: top-dose activity, negative = inhibition, most hits filed as inhibitors; 8.8% of 350,000 active; note: potency is the fitted concentration of half-maximal effect; % is set by controls: 0 for no effect and ±100 for the full control effect; nearly all actives have a fitted effect of over 75% in size
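G9a (20 nM) was preincubated 15 min with compound, then reacted 2 h at room temperature with 500 nM biotin-H3K9 peptide and 20 µM SAM. Monomethyl-H3K9 detected by AlphaScreen using anti-H3K9me1 antibody.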
* marks the source's active call; other numbers are inactive results; ? = inconclusive; · = no result given; ! = not confirmed by another sample; [ ] = another dose, or the depositor's remark. A selection: hits, their analogues and other compounds. The true share with any hit is near 10%. Unless noted, calls come from the whole dose curve; as a rule, active = well fitted inhibition curve with a large enough effect; inconclusive = small, poorly fitted or top-dose-only effect; inactive = no such curve, though single readings can be large or run the other way.

SMILES	CtBP-E1A inh	BAZ2B block	HP1b chromo inh	JMJD2A Tudor	Six1-Eya2 blk	G9a inh
C#CCOCCOCCOCCNc1nc(N2CCN(C(=O)[C@H](C)n3cc(CCCN=C(N)N)nn3)CC2)nc(N2CCN(C(=O)[C@H](CCCCN)n3cc(CCCC)nn3)CC2)n1	·	?	·	·	·	4.5µM*
CCOC(=O)CCc1c(C)nc(SCCCn2c(=O)[nH]c3ccccc32)c(C#N)c1C	7	-2%	25%	28µM*	-2	?
Cc1ccc(-n2c(-c3ccccc3)cc(=O)nc2C)cc1	11	-4%	23%	-20%	6	36%[12.7 µM]
O=S(=O)(c1cccs1)N1CCN(c2nc(-c3cccs3)nc3ccccc23)CC1	·	·	51%	-12%	·	·
CCc1cc(-c2n[nH]c(=S)n2Cc2ccccc2)cs1	-11	-24%	-5%	56µM*	-5	?
O=C(/C=C/c1cccc([N+](=O)[O-])c1)NC(=S)Nc1cccc(NC(=O)c2ccccc2Cl)c1	9	-32%	31%	12%	3	-11%
COc1ccc(CC(=O)NCc2nnc(SCc3ccc([N+](=O)[O-])cc3)n2C)cc1	5	-13%	18%	-15%	-2	13%
COc1ccc(C)cc1NC(=O)CN1CCN(S(=O)(=O)c2ccc(C(C)C)cc2)CC1	-3	12%	20%	-9%	-1	-4%[12.7 µM]
COc1ccc(C2=Nn3c(nnc3-c3ccc(OC)c(OC)c3)SC2)cc1OC	·	·	·	-12%	·	·
O=C(NCC1CCCO1)c1onc(CSc2ccccc2F)c1C(=O)O (stereo not given)	0	79µM*	5%	-17%	1	31%[0.501 µM]
O=C(CN1CCN(C(=O)c2ccco2)CC1)N1CCc2[nH]c3ccccc3c2C1	3	-24%	26%	-15%	-5	22µM*
CCNc1cc2c(cc1O)CCC1C2CCC2(C)C(O)CCC12 (stereo not given)	-2	·	?	89µM*	-14	·
CC(=O)N1CCCc2cc(S(=O)(=O)N3CCCC(C(=O)N4CCN(c5cc(C)ccc5C)CC4)C3)ccc21 (stereo not given)	17	-31%[57.1 µM]	19%	4µM*	1	2%
N#C/C(=C\c1ccc(N2CCOCC2)o1)C(=O)Nc1ccc(O)cc1	?	?	-15%	-25%	?	40µM*
Cc1cc(N(CCO)CCO)nc(-n2nc(C)cc2C)n1	0	-15%	52%	?	2	40µM*
CCOc1cc(N2CCOCC2)c(OCC)cc1NC(=O)COC(=O)[C@@H]1CCCN1S(=O)(=O)c1ccccc1F	4	?	5%	-30%	-8	45µM*
CC1CCN(CCCCOc2cccc(C(C)C)c2)CC1	-3	?	-29%	56µM*	-3	40µM*
Cc1ccc(-n2nc(C(=O)N3CCCCC3C)c(=O)n(C)c2=O)cc1 (stereo not given)	·	2%	24%[57 µM]	-2%	·	4%[59 µM]
C#CCN1C(=O)S/C(=C/c2cc(C)n(CC)c2C)C1=O	-12	18%	29%	-23%	-14	-2%
O=c1c(CCc2ccccc2)nc2cnc(N3CCNCC3)nc2n1CCc1ccccc1	·	·	·	·	·	7%[12.7 µM]
CCCCC[C@]12Cc3ccccc3C(O1)c1c(cc(C)oc1=O)O2	·	3%[22.9 µM]	·	·	·	·
Cc1ccc(S(=O)(=O)Nc2ccc(O)c3ncccc23)cc1	-93*	22µM*	7%	40µM*	-91*	?
O=C(CSc1nnc(COc2ccc(Cl)cc2)o1)Nc1ccc(N2CCOCC2)cc1	-17	4%	15%	-6%	-4	32µM*
O=C(c1cc2cc(F)ccc2[nH]1)N1CCc2ccccc2C1	·	-18%[57.1 µM]	42%	6%	0	19%
O=C(CSc1nnc(-c2ccccc2Cl)o1)N1CCCCC1	10	-6%	55%	-11%	4	?
SMILES	CtBP-E1A inh	BAZ2B block	HP1b chromo inh	JMJD2A Tudor	Six1-Eya2 blk	G9a inh
CCC1CCCCN1C(=S)NC(=O)c1cccs1 (stereo not given)	4	-25%	12%	-26%	5	?
COC(=O)c1ccccc1S(=O)(=O)N(CCCN1CCOCC1)Cc1cccs1	0	50µM*	?	7.9µM*	5	7.9µM*
Cc1ccc(NC(=S)NCc2ccc3[nH]c4c(c3c2)CCCC4)cc1	-19	35µM*	?	50µM*	-4	45µM*
COc1ccc(C=C2CCc3ccccc3C2=O)cc1	4	·	·	·	-1	·
O=C(/C=C/c1cccc(Oc2ccccc2)c1)N1CCOCC1	·	-4%	22%	-14%	16	-19%
COc1ccc(CNC(=O)CCn2c(=O)c3cccn3c3ccc(F)cc32)cc1OC	·	-13%	67%	3%	·	4%[59 µM]
CC1CCCC(C)N1C(=O)CNCc1ccc2c(c1)OCO2 (stereo not given)	8	?	1%	50µM*	2	50µM*
COc1cc(C(=O)O)nc2ccccc12	-7	40µM*	-10%	13µM*	-11	12%[2.33 µM]
CCCCSc1nc2sc3c(c2c(=O)[nH]1)CCC3	8	3%	3%	-17%	3	-38%
c1ccc(Nc2cc(Nc3ccccc3)[nH]n2)cc1	5	45µM*	-26%	?	-13	?
O=C(COC(=O)c1ccc(S(=O)(=O)NCc2ccco2)cc1)Nc1ccccc1OC(F)F	-2	47%	4%	-19%	-2	50µM*
CCCN1CCN(CCCNC(=O)c2ccc3c(c2)sc2nc(-c4ccc(C)cc4)cn23)CC1	·	-2%	36%	-2%	·	4%[59 µM]
O=C(CSc1nc2ccccc2n1Cc1cccc(F)c1)NCc1ccccc1	·	-1%	18%	-6%	·	14%[59 µM]
Cc1cccc(OCCn2c(-c3ccc(Cl)cc3)nc3ccccc3c2=O)c1C	·	4%	47%	2%	·	-1%[59 µM]
CCN(CC)CCN1C(=O)C(=O)/C(=C(/O)c2ccc(C)cc2)C1c1cccnc1 (stereo not given)	·	-39%	57%	-7%	5	·
